Screens as filed in PubChem BioAssay.
Rows were chosen to be rich in hits. Some 12% of all compounds tested hit in one or more screens of this group.
G9a inh: inhibitors of human histone lysine methyltransferase G9a; 8.8% of 350,000 active; G9a H3K9 monomethylation, AlphaScreen, 2 h; Q96KQ7; Potency, µM (doses to about 102 µM), for inactives: top-dose activity, negative = inhibition, hits mostly inhibitors; note: % is set by controls: 0 for no effect and ±100 for the full control effect; nearly all actives have a fitted effect of over 75% in size
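Readings reflect AlphaScreen signal from monomethyl-H3K9 antibody detection. HMT at 20 nM; substrate b-H3K9 500 nM; cofactor SAM 20 uM; 2 h RT reaction; compounds tested as titrations in qHTS with 15 min preincubation.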
JMJD2A Tudor: blocks the human JMJD2A Tudor domain; AlphaScreen JMJD2A-Tudor / H3K4me3 peptide binding; O75164; 4.4% of 390,000 active; AID 504339; Potency, µM (highest dose often 114 µM), without a hit: at the top dose activity change, negative = inhibition, usual class: inhibitors; note: % is set by controls: 0 for no effect and ±100 for the full control effect; nearly all actives have a fitted effect of over 50% in size
BAZ2B block: BAZ2B (human) inhibition | Potency, µM (top dose mostly 114 µM), inactives show at the top dose activity change, negative = inhibition, hits mostly inhibitors | 4.4% of 360,000 active | AID 504333 | Q9UIF8 | AlphaScreen BAZ2B-H3K14Ac peptide displacement; note: % is set by controls: 0 for no effect and ±100 for the full control effect; nearly all actives have a fitted effect of over 60% in size
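AlphaScreen displacement of biotin-H3(5-23)K14Ac peptide (50 nM final) from BAZ2B (50 nM final) in PBS pH 7.4, 0.01% Tween-20; complex preformed 30 min RT, then compounds (top 110 uM) 30 min RT, beads 20 min dark.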
HP1b binding inh: inhibitors of HP1-beta chromodomain binding to methylated histone tails; P83916; AlphaScreen HP1-beta / biotin-H3K9me3 peptide binding; Potency, µM (top dose mostly 114 µM), inactives show top-dose activity change, negative = inhibition, actives largely listed as inhibitors; 0.56% of 390,000 active; AID 540317; note: nearly all actives have a fitted effect of over 70% in size
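HP1-beta protein (50 nM final) preincubated 30 min at room temperature with biotinylated H3(1-18)K9me3 peptide (50 nM) in PBS pH 7.4, 0.01% Tween-20, then compound added for 30 min. AlphaScreen streptavidin donor/nickel chelate acceptor beads (10 ug/mL final), 30 min dark, luminescence read.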
Sfp PPTase inh: inhibitors of Bacillus subtilis Sfp phosphopantetheinyl transferase; Q9F4F7; Biochemical Sfp PPTase activity, qHTS; Potency, µM, for the others: largest response in the series, negative = inhibition, hits mostly inhibitors; 3.5% of 310,000 active;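 note: the enzyme is Sfp with the accession as filed and its product quenches rhodamine fluorescence; 0% = enzyme reaction without inhibitor and -100% = no enzyme wells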
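Step 1, compound plus 15 nM Sfp-PPTase, 15 min, room temperature. Step 2, add rhodamine-CoA (5 uM) and BHQ-2-YbbR (12.5 uM). Step 3, read 525/598 nm fluorescence at 0 and 30 min.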
* = called active by the depositor; ? = inconclusive; / = no result given; [ ] = another dose, or the depositor's remark. Calls come from the whole dose curve; as a rule, active = well fitted curve in the direction sought with a large enough effect; inconclusive = small, poorly fitted or top-dose-only effect, or another doubt; inactive = no such curve, though single readings can be large; an effect the other way counts as inactive or inconclusive. Potency is the fitted concentration of half-maximal effect.

SMILES | G9a inh | JMJD2A Tudor | BAZ2B block | HP1b binding inh | Sfp PPTase inh
C[C@@H]([C@H](O)c1ccccc1)N(C)C(=S)Nc1ccccc1 | 18% | -2% | 3% | 22% | 12%
COc1ccccc1N(C(=O)c1snc(C(N)=O)c1N)C(C(=O)NC1CCCC1)c1ccc(N(C)C)cc1 (stereo unspecified) | -6% | ? | 35µM* | -28% | -10%
Cc1ccc(-c2nc3nc(C)cc(Nc4ccccc4O)n3n2)cc1 | 15%[59 µM] | -24% | -4% | 20%[57 µM] | /
COc1ccc(-c2ccc3oc(-c4ccc(OC)cc4)c(C#CCCO)c3c2)cc1 | / | -8% | / | 41% | /
O=S(=O)(Nc1nc2ccccc2nc1N1CCN(CCO)CC1)c1cc(F)ccc1F | 7.1µM* | -5% | 18% | 43% | /
COc1ccc(NC(=O)CCCc2nc(-c3ccco3)no2)c(OC)c1 | 3%[59 µM] | -15% | ? | 50% | /
CCN(CC(=O)Nc1ccccc1OC)CC(=O)Nc1sccc1C#N | -3% | -25% | -19% | 10% | -1%
CCN(CC)c1ccc(/C=C2/SC(=O)N(C(C)C)C2=O)o1 | 7.1µM* | ? | ? | 5% | 3.2µM*
Cc1ccc(CNC(=O)NCc2noc3ccc(C)cc23)cc1 | 7%[59 µM] | 14% | -1% | 38% | /
COc1cc(NC(=S)NCc2ccco2)cc(OC)c1OC | -20%[59 µM] | -13% | -28% | 19% | -6%
CO[C@H]1COC(=O)[C@H](C)COC(=O)[C@@H](OCc2ccccc2)/C=C\[C@@H]1C | / | / | / | / | 18%
O=C(Cc1ccccc1)NC(NNc1ccccc1)(C(F)(F)F)C(F)(F)F | 10µM* | ? | 6% | ? | 9%
CCOC(=O)C1=C(C)NC(=O)NC1c1ccc(N(C)C)cc1 (stereo unspecified) | ? | -35% | -2% | 17% | 13%
COc1ccc(-c2nnc3ccc(SCC(=O)N4CCOCC4)nn23)cc1 | 22µM* | -8% | 4% | 37% | -1%
COc1ccc(NC(=O)CNCc2ccc(Cl)cc2)cc1S(=O)(=O)N1CCOCC1 | / | 3.5µM* | / | ? | /
CCOC(=O)c1cnn(-c2cccc(Cl)c2)c1C1CCN(C(=O)OC(C)(C)C)CC1 | 1%[59 µM] | 5% | / | 61% | /
C=CCOc1ccc(C=NNc2ccc(S(=O)(=O)Nc3ccccc3C(=O)O)cc2[N+](=O)[O-])cc1OC | / | 16µM* | / | ? | /
O=c1[nH]c2ccccc2c2ccccc12 | 16%[12.7 µM] | -15% | -14% | 28% | 6%
COc1ccc(-n2sc3ccc(F)cc3c2=O)cc1 | 0%[0.501 µM] | 11µM* | 8.9µM* | -5% | /
CCC(C(=O)Nc1nc(C)cs1)c1ccccc1 (stereo unspecified) | 11%[59 µM] | 50µM* | 2% | -15% | 17%
CCC(=O)Nc1nnc(-c2ccccn2)o1 | 4.5µM* | 5.6µM* | 28µM* | 5% | 50µM*
CCC(C)NC(=O)Cn1c(=O)n(Cc2ccc(C(=O)NCc3ccc(C)cc3)cc2)c(=O)c2ccccc21 (stereo unspecified) | -5%[59 µM] | -23% | ? | 24% | /
CCN1/C(=C/c2ccc3ccccc3[n+]2CCCS(=O)(=O)[O-])C=Cc2cc(C)ccc21 | 10µM* | -11% | 45µM* | -15% | -21%
CC/C(=C/c1sc2ccc(C)cc2[n+]1CCO)SC | / | ? | ? | 61% | 28µM*
Cc1ccc(-n2c(Cc3cccs3)nnc2SCC(=O)Nc2ccc(F)c(F)c2)cc1 | -51%[59 µM] | -8% | 1% | 26% | 4%
SMILES | G9a inh | JMJD2A Tudor | BAZ2B block | HP1b binding inh | Sfp PPTase inh
NC1=NC(c2ccccc2)CC(=O)N1 (stereo unspecified) | / | -10% | / | 21%[57 µM] | /
COc1ccc(C2/C=C\CN(CC(C)C)C(C)C(=O)N2Cc2ccc(F)cc2)cc1 (stereo unspecified) | / | -8% | / | 44% | -3%
O=C1OC(NC(=O)c2ccccc2)C(n2cc(CO)nn2)=C1Cl (stereo unspecified) | ? | 89µM* | ? | ? | 4µM*
CCOC(=O)Nc1ccc2c(c1)N(C(=O)CCN(CC)CC)c1ccccc1S2=O (stereo unspecified) | 18%[2.33 µM] | 7% | 8% | 35% | 6%
CCN(CC)c1ccc(NC(=O)c2ccccn2)cc1S(=O)(=O)Nc1ccccc1OC | 2.5µM* | 56µM* | ? | ? | /
O=[N+]([O-])c1ccc(Sc2ccccc2)nc1 | -4%[59 µM] | ? | -38% | -24% | 12%
CC(C)(C)S(=O)N1Cc2cc(CO)cc(CCO)c2[C@@H]1CCO (stereo partly specified) | / | 1% | / | 42% | /
CC(=O)c1cc(NC(=O)c2ccc(C)cc2)c(=O)oc1/C=C/N(C)C | -40%[12.7 µM] | -20% | 1% | 19% | 10%
CS(=O)(=O)N1N=C(c2ccco2)CC1c1ccccc1 (stereo unspecified) | ? | -4% | 12% | 36% | -19%
Cc1[nH]c(=O)c(C#N)c2c1COC(C)(C)C2 | 1% | 1% | -11% | 24% | 12%
COC(=O)CC[C@H](N)C(=O)O | 3%[12.7 µM] | / | / | / | 2%
O=C(NC(=S)Nc1ccccc1N1CCCC1)c1ccc(-c2cccc([N+](=O)[O-])c2)o1 | / | ? | 0% | -43% | -6%
O=C(Nc1cccnc1)c1cccs1 | -15%[12.7 µM] | -12% | 1% | 38% | 14%
N#C/C(=C\c1ccc(N2CCOCC2)cc1)c1ccccc1 | 5%[59 µM] | -30% | -5% | -1% | -19%
Cc1ncc(N=Nc2ccccc2)c(-c2ccccc2)n1 | ? | 40µM* | 14µM* | 32µM* | -1%
CC(C)c1ccc(C2/C(=C(/O)c3ccc(F)cc3)C(=O)C(=O)N2CCCN2CCOCC2)cc1 (stereo unspecified) | ? | -9% | ? | 35% | 26%
CCc1n[nH]c(=S)n1/N=C/c1cccc2ccccc12 | 1.6µM* | ? | -18% | 32% | -17%
S=c1[nH]nc(-c2ccc3c(c2)OCO3)n1-c1ccccc1 | 1.6µM* | 5µM* | -3% | -14% | -3%
CC(=O)N1CCC2(CCN(Cc3ccccc3)CC2)CC1 | 2%[12.7 µM] | / | / | / | 13%
CCOC(=O)CSc1nc2c([nH]c3ccccc32)c(=O)n1-c1ccc(OCC)cc1 | 0%[59 µM] | ? | 1% | 19%[57 µM] | /
COc1cc(OC)cc(C(=O)Nc2ccc3nc4c(c(Nc5ccc(OC)c(OC)c5)c3c2)CCCC4)c1 | 18µM* | ? | 10µM* | ? | /
CN=C1NN=C(c2cc(C)n(-c3c(C)n(C)n(-c4ccccc4)c3=O)c2C)CS1 | ? | -17% | -8% | 45% | 50µM*
CCc1cc(C(=O)OC)c(NC(=O)CC2Nc3cc(C)c(C)cc3NC2=O)s1 (stereo unspecified) | ? | -15% | 9% | 25% | 21%
Cc1cc(C)c2nc(NNC(=O)c3ccc(S(=O)(=O)N4CC(C)CC(C)C4)cc3)sc2c1 (stereo unspecified) | 28µM* | 16µM* | 10µM* | -12% | ?
CC(=O)Nc1c2c(nn1-c1ccccc1C)CS(=O)C2 (stereo unspecified) | 10% | -10% | -12% | 32% | 6%
